Test results as given in ChEMBL document CHEMBL3988442, “University of Dundee, Small-Polar-MMV Screening Library” (2021).
Among all 69,000 compounds or so, about 950 (1.4%) showed an effect of 50% or more. The sample holds strong results, similar compounds and a random draw of the others, so the mix is not that of the screen.

The compounds below were run on Mycobacterium tuberculosis (assay: Cornell M. t heat shock assay; also: in the data most compounds retested in dose-response had high values).
Format: functional, organism-based
Parameters: dose or concentration left out as unconfirmed

| Structure (SMILES) | Percent Effect [%] |
| --- | --- |
| Cc1nccc(NCc2cncc3c2CCN(CCN(C)C)C3)n1 | 3.393 |
| CCn1c(CN(C)Cc2cnc(C)s2)nc2cc(F)ccc21 | -9.437 |
| Cc1ncc2c(n1)CCCC2NC(=O)c1ccncc1 (stereo not drawn) | -6.944 |
| c1csc(CCNc2nc(-c3ccncc3)nc3c2CCNCC3)c1 | 10.45 |
| O=C(O)C(F)(F)F.O=C1COC2(CCN(c3ncccn3)CC2)CN1 | -4.23 |
| CCc1ccc(CN(C)Cc2nc(-c3cnccn3)no2)nc1 | 20.61 |
| Cc1cc2n(n1)CCN(c1nc(N(C)C)nc3c1CCNC3)C2 | 7.698 |
| Cl.NCc1cc(-c2ccccc2)n2nccc2n1 | -2.564 |
| CO[C@H]1CCN(Cc2cccs2)[C@@H]2CN(Cc3ccncc3)C[C@H]12.O=C(O)C(F)(F)F.O=C(O)C(F)(F)F.O=C(O)C(F)(F)F | 0.7697 |
| CS(=O)(=O)Nc1cnn(Cc2cccc(Cl)c2)c1 | -3.827 |
| c1ccc(OCCNc2ncnc3sc4c(c23)CCNC4)cc1 | 56.72 |
| O=C(O)C(F)(F)F.O=C(O)C(F)(F)F.O=C(O)C(F)(F)F.c1ccc(COC[C@H]2CC[C@H]3[C@H](CCN3Cc3ccccn3)O2)nc1 | 4.762 |
| CN(C)CC(=O)N1CCC2(CC1)CN(c1ccsc1)C(=O)CO2.O=C(O)C(F)(F)F | -14.58 |
| COc1ccc(OC)c(NC(=O)N2CCCC2c2ccco2)c1 (stereo not drawn) | 25.75 |
| CC(C)c1nc(CSc2nnc(-c3cccs3)n2CC(N)=O)no1 | 87.51 |
| CC(=O)Nc1nc(C(=O)NCc2ccc(N3CCCC3)nc2)cs1 | -13.06 |
| O=C(C1CCCO1)N1CCc2ncnc(NC3CCC3)c2CC1.O=C(O)C(F)(F)F (stereo not drawn) | -8.605 |
| CC1(C)CC(N2Cc3nc(N4CCCC4)ncc3C2=O)CC(C)(C)N1 | 8.213 |
| COCCCNC(=O)Cn1c(C)cc(=O)n2nc(-c3cccs3)nc12 | 14.25 |
| Oc1cc(C2CCCCN2Cc2cccs2)nc(-c2ccncc2)n1 (stereo not drawn) | -5.43 |
| CNC(=O)C1Cn2ccnc2C2(CCN(Cc3cccc(C)n3)CC2)O1.O=C(O)C(F)(F)F (stereo not drawn) | -1.384 |
| Cc1ccc(N2CCO[C@H]3CN(CC4CC4)C[C@H]32)nn1.O=C(O)C(F)(F)F.O=C(O)C(F)(F)F | -7.487 |

| Structure (SMILES) | Percent Effect [%] |
| --- | --- |
| N#Cc1ncn(CC(=O)Cc2c(F)cccc2Cl)n1 | 85.52 |
| CCCN(C(=O)c1cnc(C)cn1)c1nc2c(s1)CCc1c-2cnn1C | -19.73 |
| Cc1ccc2c(c1)C1(CCNCC1)CC2OCC1CC1 (stereo not drawn) | 13.82 |
| CC[C@@H]1N(Cc2ccco2)CCC[C@]12CCC(=O)N2C.O=C(O)C(F)(F)F | -19.47 |
| CC(C)(C)[S+]([O-])CCNC(=O)c1csc(NC2CC2)n1 (stereo not drawn) | -16.11 |
| CC(C)Nc1cc(N2CCC(n3cc(C4CC4)nn3)CC2)ncn1 | -24.54 |
| O=C(CCc1ccccc1F)NS(=O)(=O)c1ccc2c(c1)OCCO2 | -5.66 |
| Cc1cnn(CC2CN(CCS(C)(=O)=O)CCO2)c1 (stereo not drawn) | 3.305 |
| Cc1c(Cl)c(CN2CCCC2Cn2cncn2)nc2ccccc12 (stereo not drawn) | 54.06 |
| Cn1cc(-c2cnc(N3CCOCC3)nc2)cc1C(=O)NCCO.O=C(O)C(F)(F)F | 10.75 |
| Cc1ccc(OCc2occc2C(=O)N2C[C@@H]3[C@@H](CN(C)C)[C@@H]3C2)cc1 | -7.572 |
| Cc1ccc2[nH]c(CN(C)Cc3ccccc3C(=O)O)nc2c1 | -3.354 |
| CCCc1cc(=O)n(CC(=O)NC(C)C)c(-n2nc(C)cc2C)n1 | 96.11 |
| CN(C(=O)C(c1c(F)cccc1Cl)N(C)C)c1nccs1 (stereo not drawn) | -3.774 |
| CNc1cncc(C2CCCN2Cc2ccccc2OCC(=O)O)n1 (stereo not drawn) | 2.446 |
| COCCC(=O)N1CCC(c2cncc(Oc3cccnc3)n2)CC1 | 51.38 |
| CN1CC(=O)N(c2ccsc2)CC12CCN(C(=O)N1CCCC1)C2.O=C(O)C(F)(F)F (stereo not drawn) | -15.35 |
| Cc1cc(F)ccc1-c1ccccc1CC1CNCCNC1=O.Cl (stereo not drawn) | 10.68 |
| NCC1CCC2(CCN(C(=O)c3ccccn3)CC2)CO1.O=C(O)C(F)(F)F.O=C(O)C(F)(F)F (stereo not drawn) | 3.829 |
| Cc1cc(NC2CCN(Cc3ccccn3)CC2)n2nc(C)c(C)c2n1 | 3.704 |
| Cl.Cn1cc(CN2CCN(CC3(c4ccccc4)CC3)CC2)cn1 | -7.6 |
| Cc1noc(NC(=O)c2ccc(C)c(F)c2)n1 | 105.5 |

| Structure (SMILES) | Percent Effect [%] |
| --- | --- |
| CN(C)C(=O)c1cn[nH]c1C1CCCN1Cc1nccn1C.O=CO (stereo not drawn) | -23.16 |
| COc1cccc(CC(=O)N2CC[C@@H]3[C@H](CC2)N(C)CCS3(=O)=O)c1.O=C(O)C(F)(F)F | 5.677 |
| c1cc(-c2nc3c(c(NCCn4ccnn4)n2)CCNCC3)ccn1 | -28.7 |
| CCOc1ncccc1NC(=O)c1cccs1 | -26.07 |
| CCc1ccc(C(C)NCc2nccn2Cc2ccccc2)o1 (stereo not drawn) | 91.1 |
| O=C(NCc1ccco1)[C@H]1CC[C@@H]2[C@@H](CCN2C2CCC2)O1.O=C(O)C(F)(F)F | -4.585 |
| Br.O=C(O)c1csc(NCCc2ccccc2)n1 | 78.91 |
| Cc1cnccc1CNCc1ccc(OC23CCCN(CC2)C3)cc1 (stereo not drawn) | -9.053 |
| c1ccc(CCN2CCCC2c2ccnc(Nc3ncccn3)n2)cc1 (stereo not drawn) | 91.35 |
| CCOCC(O)CN1CCN(C(=O)Cc2ccc(C)cc2)CC1 (stereo not drawn) | -41.68 |
| Cc1noc([C@@H]2CC[C@@H]3[C@@H](CCN3S(=O)(=O)c3cccnc3)O2)n1.O=C(O)C(F)(F)F | 58.53 |
| CC(C)c1n[nH]c(C(=O)Nc2cc[nH]n2)c1Br | 4.113 |
| CCN(CCNS(=O)(=O)C1CCOCC1)C(=O)OC(C)(C)C | -7.011 |
| CC(C)N1CCCCC1c1nc(N(C)C)ncc1I.Cl (stereo not drawn) | -21.57 |
| CN(C)C(=O)[C@H]1C[C@@H]2CCN(C3CCOCC3)C[C@@H]2O1.O=C(O)C(F)(F)F | 2.005 |
| N#Cc1cccc(C(=O)N2CC[C@H]3[C@H]2CCN3CC2CC2)c1.O=C(O)C(F)(F)F | -24.15 |
| COc1ccc(CN2CCc3nc(C4CCCCN4C)ncc3C2)cc1 (stereo not drawn) | 25.26 |
| CCC(C)Oc1ccc(CNCCc2c[nH]cn2)cc1Cl (stereo not drawn) | 101.9 |
| Cc1nc(CN2CCCC2Cn2cccn2)nc2ccccc12 (stereo not drawn) | 33.45 |
| Cc1ccsc1C(=O)N1C[C@@H]2CN(Cc3ccoc3)CCO[C@@H]2C1.O=C(O)C(F)(F)F | -4.487 |
| Cc1csc(CN2C[C@@H]3COC[C@]3(COCC(=O)N(C)C)C2)n1.O=C(O)C(F)(F)F | -22.07 |
| O=C(c1cccnc1O)N1CCC2(CCCO2)CC1 | -109.6 |

| Structure (SMILES) | Percent Effect [%] |
| --- | --- |
| CCCC(=O)NCCc1cc(NC)nc(-c2ccccn2)n1 | 12.39 |
| CCOC[C@]12COC[C@H]1CN(Cc1ccc3c(c1)OCO3)C2.O=C(O)C(F)(F)F | 12.44 |
| CCOCC1CN(C(=O)N(C)C)Cc2nnn(CC3CC3)c21 (stereo not drawn) | 1.23 |
| Cc1ccccc1N1CCN(c2ccncn2)C(C)C1 (stereo not drawn) | 56.56 |
| Cc1ccccc1-n1cc(-c2ccnc(N3CCCC(CN)C3)n2)cn1 (stereo not drawn) | 6.089 |
| CN1CC(=O)N(c2ccccc2)CC12CCN(C(=O)c1cccs1)C2.O=C(O)C(F)(F)F (stereo not drawn) | -3.603 |
| Cc1cc(C(=O)N2CCc3nc(C4CCCCN4)ncc3C2)cs1.Cl (stereo not drawn) | -19.38 |
| c1ccc(CN2C[C@H]3CC[C@@H]2CN(Cc2nnc(C4CC4)o2)C3)cc1 | -5.775 |
| CCN1c2ccc(-c3cncn3CCCn3ccnc3C)cc2CC1C.Cl (stereo not drawn) | 100.1 |
| Cc1nc(NCc2noc(C3CCCO3)n2)c2sccc2n1 (stereo not drawn) | -5.869 |
| O=C(Nc1ccccc1)[C@H]1C[C@@H]2CN(S(=O)(=O)c3ccccc3)C[C@H]1O2 | 3.672 |
| Cc1ccc(N2N=C(C(N)=O)S(=O)(=O)c3cccnc32)cc1 | 105.6 |
| CN(C)[C@@H]1CCN(C(=O)Cc2cccs2)[C@H]1Cc1ccncc1.O=C(O)C(F)(F)F.O=C(O)C(F)(F)F | -5.714 |
| Cn1cc(CN2CCC[C@]3(C[C@@H](Oc4ccccn4)CO3)C2)cn1.O=C(O)C(F)(F)F.O=C(O)C(F)(F)F | 27.52 |
| Cc1cc(N[C@H]2CCCN(Cc3ccccc3)C2)n2nc(C)cc2n1 | 37.52 |
| O=c1[nH]c(-c2ccccn2)nc2c1CCN(Cc1cccc(O)c1)C2 | 53.42 |
| CN(CC(=O)N(C)C1CCCCC1)Cc1nc2c(cnn2C)c(=O)[nH]1 | -5.559 |
| O=C(O)C(F)(F)F.O=C(O)C(F)(F)F.O=C(c1ccnnc1)N1CCN2C[C@H](OCc3cccnc3)C[C@H]2C1 | -1.051 |
| CN(Cc1c(F)cccc1Cl)C(=O)Cn1cnc(C#N)n1 | -1.386 |
| CCN1CCC2(CCN(Cc3ccc(OC)cc3)CC2)C1=O.O=C(O)C(F)(F)F | -24.62 |
| CN(C)C(=O)CN1CCC2(CCCN(Cc3cccn3C)C2)C1=O.O=C(O)C(F)(F)F (stereo not drawn) | 8.62 |
| CO[C@@H]1CN(c2ccccc2)S(=O)(=O)[C@@]12CCN(C(C)=O)C2 | 16.02 |
